High-throughput results (PubChem BioAssay)
HT1080-NT tox: kills 2HG-producing HT-1080-NT fibrosarcoma cells. AID 686970. 1.6% of 360,000 active. Potency, µM (series often up to 46.1 µM), for the others: at the top dose activity, negative = less viability, hits mostly cytotoxic. HT-1080-NT fibrosarcoma viability, CellTiter-Glo ATP luminescence, 48 h;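 also: NT is the 2HG producing partner of a matched IDH1 knockdown line; 0% = DMSO-treated cells and -100% = media-only wells without cells; nearly all actives have a fitted effect of over 55% in size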
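Viability by CellTiter-Glo luminescence after 48 h compound exposure at 37C of HT-1080-NT cells (750/well, RPMI, 5% FBS). % activity scaled between DMSO wells and medium-only wells, then curve-fitted and categorized by curve class.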
KB-V1 cytotox: KB-V1 MDR subline cytotoxicity; Potency, µM (titrated, usually from 46.1 µM), usual class: cytotoxic; KB-V1 MDR cells viability, CellTiter-Glo, 72 h; 3.4% of 400,000 active; also: % is scaled to controls: 0 for no effect and ±100 for the full control effect; nearly all actives have a fitted effect of over 60% in size
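qHTS viability screen in drug-selected KB-V1 MDR cells: 72 h compound treatment at 37 degrees C, ATP luminescence end point.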
HT1080 IDH1KD tx: kills HT-1080 cells with IDH1 knockdown; Potency, µM (highest dose often 46.1 µM), without a hit: at the highest dose activity, negative = toxicity, actives largely listed as cytotoxic; AID 686971; HT-1080 IDH1 knockdown viability, ATP luminescence, 48 h; 2% of 360,000 active;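 also: 0% = DMSO wells and -100% = cell-free medium wells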
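Assay cells: HT-1080 with IDH1 knockdown, 750 per well, RPMI/5% FBS. Exposure: 48 h at 37 °C following 2 h pre-incubation. Read: CellTiter-Glo luminescence; fitted concentration-response, curve class assigned.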
S2 tox: reduces viability in counter-screen for ATXN expression inhibitors; S2 cells (HEK-293 line with an ATXN2-luciferase reporter) viability, CellTiter-Fluor protease fluorescence, 24 h; Potency, µM (doses to about 56.7 µM), usual class: cytotoxic; 0.49% of 400,000 active; AID 651635; also: nearly all actives have a fitted effect of over 40% in size
ATXN2 expr inh: inhibitors of ATXN2 expression; HEK-293 ATXN2-luciferase reporter, luminescence, 24 h; Potency, µM (top dose mostly 57 µM), inactives show at the highest dose activity change, negative = inhibition, usual class: inhibitors; 0.72% of 360,000 active; AID 1745845; also: % is scaled to controls: 0 for no effect and ±100 for the full control effect; nearly all actives have a fitted effect of over 55% in size
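ATXN2-luciferase reporter cells (luciferase flanked by upstream and downstream ATXN2 gene portions) were treated 24 h at 37 °C with compounds at up to 57 uM. SteadyGlo luminescence gave expression; GF-AFC fluorescence gave viability.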
KB-3-1 tox: kills parental KB-3-1 adenocarcinoma cells; KB-3-1 viability, CellTiter-Glo ATP luminescence, 72 h; Potency, µM (titrated, usually from 46.1 µM), actives largely listed as cytotoxic; 1.4% of 400,000 active; AID 1347075; also: % is scaled to controls: 0 for no effect and ±100 for the full control effect; nearly all actives have a fitted effect of over 60% in size
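Cells are dispensed, compounds pinned in, plates held at 37 °C for 72 h, then CellTiter-Glo is added and luminescence read after 10 minutes. Cell line: parental KB-3-1 in phenol-red-free DMEM, 10% FBS.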
Numbers without * were called inactive; i = inactive; u = inconclusive; x = no result shown. This is a sample that favours compounds with a hit; in the whole collection about 6.2% have one here. Calls follow the shape of the dose curve; as a rule, active = well fitted curve in the direction sought with a large enough effect; inconclusive = small, poorly fitted or top-dose-only effect, or another doubt; inactive = no such curve, though single readings can be large; an effect the other way counts as inactive or inconclusive. Potency is read from the fitted curve at half-maximal effect.

SMILES | HT1080-NT tox | KB-V1 cytotox | HT1080 IDH1KD tx | S2 tox | ATXN2 expr inh | KB-3-1 tox
Cc1cc(C)c(/C=N/NC(N)=O)c(C)c1/C=N/NC(N)=O | 5% | u | 11% | i | 5% | 3.7µM*
C[N+]1(CC(=O)c2ccc(Br)cc2)CCOCC1 | x | i | x | x | x | i
Cc1cc(C)c2c(CC(=O)Nc3c(C(=O)c4ccc(F)cc4)oc4ccccc34)coc2c1 | x | i | x | i | 7% | i
COc1ccc(CC(=O)N(c2ccccc2)c2nc(C)cs2)cc1 | -6% | 16µM* | -4% | i | 8% | i
COc1ccc(CN2CCC2(C)C(=O)Nc2cccc(NS(C)(=O)=O)c2)c2ccccc12 (stereo not given) | u | 2.9µM* | u | i | u | u
CCN(CC(=O)NC(C)C)C(=O)C(CCSC)NC(=O)c1cccc(C)c1 (stereo not given) | -1% | 23µM* | -2% | i | -2% | i
O=C(Nc1ccccc1C(=O)N1CCCCC1)c1nsc2ccccc12 | x | i | x | x | x | i
COc1ccc(Cn2c(O)c(C=Nc3ccc(O)cc3)c3ccccc3c2=O)cc1 | -21% | 21µM* | u | i | u | u
COc1ccc(CCNc2nnc(Sc3nnnn3-c3ccccc3)s2)cc1OC | 3.5µM* | 15µM* | 2µM* | u | -28% | 4.1µM*
Cc1cnc(NC(=O)c2cccs2)s1 | -29% | u | -25% | i | 32% | u
CN(C)S(=O)(=O)c1ccc(NC(=O)c2cc3ccccc3o2)cc1 | -16% | 21µM* | 1% | i | 45% | i
COc1ccc(Cn2c(O)c(C=Nc3ccccc3)c3ccccc3c2=O)cc1 | 7% | i | 6% | u | -8% | i
O=C(NC1CCCC1)C(c1ccc(F)cc1)N(C(=O)Cc1cccs1)c1ccc2c(c1)OCCO2 (stereo not given) | 0% | i | 3% | i | -1% | i
COc1ccc(CCNCc2ccc(-c3ccccc3)cc2)cc1OC | 23µM* | u | 23µM* | i | u | i
O=c1c(S(=O)(=O)c2ccccc2)cn(Cc2ccc(F)cc2)c2cc(N3CCOCC3)c(F)cc12 | x | i | x | x | x | i
Cc1noc(C)c1CSCC(=O)Nc1nc(-c2ccc(F)c(F)c2)cs1 | u | u | -17% | u | 22µM* | i
COc1ccc(-c2cc3nc(NCCCN(C)C)n(C)c(=O)c3s2)c(C)c1 | u | i | -29% | i | -24% | i
CCc1ccc2nc(N(CCCN(C)C)C(=O)c3ccc(S(=O)(=O)N4CCCC4)cc3)sc2c1 | -29% | i | -28% | u | -25% | i
Fc1ccc(-c2nnc(NC3=NCCCCC3)o2)cc1 | u | i | u | i | 4µM* | u
CC1C=CCC2C(=O)N(c3cccc(C(=O)N4CCN(c5ccc(F)cc5)CC4)c3)C(=O)C12 (stereo not given) | 5% | 18µM* | -3% | i | 2% | i
O=C1[C@H](Cc2ccccc2)NCC=CC[C@H](c2ccc(Cl)cc2)N1Cc1ccc(Cl)cc1 | u | u | u | 32µM* | u | u
COc1cccc(C2=CC(c3cc(OC)ccc3OC)n3nnnc3N2)c1 (stereo not given) | u | 16µM* | u | i | -27% | 6.5µM*
COc1cccc(N2CCN(C(=O)c3[nH]c(C)c(C(C)=O)c3C)CC2)c1 | 7.1µM* | 5.6µM* | 5.6µM* | i | -14% | 6.3µM*
COc1ccc(CNCc2ccccc2)cc1COc1ccc(NC(C)=O)cc1 | -3% | x | 2% | x | x | x
Cc1ccc(C2Oc3ccccc3C3=C2C(c2cccs2)n2ncnc2N3)cc1 (stereo not given) | 21µM* | i | u | i | -23% | 9.2µM*
CCn1c(C(=O)Nc2c(C)cccc2C)cc2sc(Cl)cc21 | x | i | x | i | -10% | i
